Screening data deposited in PubChem BioAssay by several laboratories.
Compounds with a hit are over-represented: about 5.7% of the library has one in this group of screens.
Myeloid diff 2: compounds promoting myeloid differentiation; ER-HoxA9 myeloid progenitors, lysozyme-GFP differentiation, flow cytometry; calls only at 10 µM; 1% of 360,000 active; AID 624256;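 active = normalized GFP-positive differentiation at or above the plate's own cutoff, the solvent-only control mean plus 3 SD; inconclusive = no clear call, values can overlap the other calls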;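 also: cells exposed to compound for four days before flow analysis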
MPTP inh: inhibitors of mitochondrial permeability transition pore; isolated mouse mitochondria, Ca2+ swelling absorbance, 30 min; inhibition, % at 10 µM; 1.4% of 360,000 active;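 active = inhibition of 50% or more, scaled per plate between neutral and stimulator controls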;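 also: 0% = DMSO wells given calcium and 100% = 1 mM EGTA wells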
FAS TE block: FAS thioesterase (human) inhibition | P49327 | recombinant FAS-TE, OMFH fluorogenic substrate, fluorescence endpoint | inhibition, % at 15 µM | 0.67% of 360,000 active;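 active = compounds whose normalised, plate-corrected inhibition of enzyme fluorescence in the single-dose primary screen is 50% or more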;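 also: 0% = DMSO with enzyme and 100% = substrate without enzyme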
rCAG binder: molecules binding r(CAG) RNA repeats. 1.3% of 370,000 active. r(CAG) RNA repeat, TO-PRO-1 dye displacement fluorescence. inhibition, % at 3 µM. AID 651821;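 active = inhibition above the plate cutoff, the mean of all test compounds on that plate plus 3 SD, cut at about 35% in these data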;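 also: 0% = DMSO alone and 100% = 100 µM mitoxantrone as full dye displacement; higher means more dye released from RNA so lower well fluorescence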
GRIN3A LBD mod: NR3A (human) ligand-binding domain modulation; NR3A LBD differential scanning fluorimetry, Tm shift; 0% = protein alone, 100% = glycine-bound protein; Tm shift relative to glycine control, % at 25 µM; AID 1259313; 2.5% of 340,000 active;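 active = melting temperature shift of at least 10% of the positive control shift, at one fixed dose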
rCAG binder conf: r(CAG) RNA repeat binding, confirmation; shares compounds with rCAG binder; TO-PRO-1 dye displacement fluorescence; inhibition, % at 3 µM; 70% of 4,300 active;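 active = inhibition above a per-plate cutoff, the mean inhibition of sample wells plus 3 SD, cut at about 35% in these data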;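 also: loss of TO-PRO-1 fluorescence as compound displaces dye from 1x1 AA loop RNA; 0% = DMSO only wells and 100% = 100 µM mitoxantrone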
dCAG dye counter: counter-screen for rCAG RNA binders: DNA CAG dye complex inhibitors. shares compounds with rCAG binder. d(CAG) DNA oligo TO-PRO-1 dye displacement, fluorescence. inhibition, % at 3 µM. 94% of 4,300 active;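 active = inhibition above its plate's cutoff, the mean test-well inhibition plus 3 SD, cut at about 4.8% in these data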;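 also: 0% = DNA dye mix with DMSO and 100% = 100 µM mitoxantrone; hits displace the dye from DNA and so lower well fluorescence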
dCAG dye DR: counter-screen for rCAG binders: inhibitors of DNA CAG TO-PRO-1 complex. AID 686960. IC50, µM. shares compounds with rCAG binder. DNA CAG/GTC duplex TO-PRO-1 dye displacement fluorescence. 20% of 250 active; in the data active = IC50 below about 10 µM
The depositor's hits bear a star; i = inactive; ? = inconclusive; . = no result given.

SMILES	Myeloid diff 2	MPTP inh	FAS TE block	rCAG binder	GRIN3A LBD mod	rCAG binder conf	dCAG dye counter	others
O=C(Nc1ccc(Cl)cc1)OCC12COCN1COC2	.	.	.	1	.	.	.
C[C@@H]1CNC(=O)c2c(C(=O)N3CCN(c4ccccc4)CC3)ncn21	.	.	.	3	.	.	.
Cc1ccc(-c2csc(NC(=O)c3ccno3)n2)cc1	i	1	1	45*	-8	49*	22*
Cc1ccc(N2C(=O)C(Cl)=C(N3CCN(C)CC3)C2=O)c(C)c1	i	0	-12	-1	-2	.	.
CCc1nnc(NS(=O)(=O)c2ccc(NC(=O)c3ccc(Cl)cc3)cc2)s1	i	0	-5	43*	-7	33	9.1*
O=C(NCCc1ccc(Cl)cc1)c1ccc2c(=O)[nH]c3c(C(=O)NCC4CCCO4)sc(=S)n3c2c1 (configuration not stated)	.	.	.	44*	.	85*	70*
CCN(CC)C(=O)c1cccc(-c2csc(C(O)c3ccc(F)c(OC)c3)n2)c1 (configuration not stated)	i	0	2	-3	.	.	.
CCCOc1ccc(C(=O)N/N=C/c2c[nH]c3ccc(Br)cc23)cc1	i	2	22	37*	37*	25	12*
CCn1nc(NS(=O)(=O)c2ccc(NC(C)=O)cc2)c2cc3cccc(C)c3nc21	i	-2	-6	39*	-4	19	4
COc1cccc(-c2coc3c(C)c4oc(=O)c(CCC(=O)O)c(C)c4cc23)c1	i	1	-3	58*	.	74*	34*	dCAG dye DR=i
CCCCOc1cccc(C(=O)NC(=S)Nc2ccc(Cl)c(C(=O)O)c2)c1	i	1	27	44*	-4	49*	9.4*	dCAG dye DR=>30
O=C(/C=C/c1cccc([N+](=O)[O-])c1)Nc1cc(C(=O)O)cc(C(=O)O)c1	i	0	-2	8	1	.	.
CCCC[C@@H]1C=C(C(=O)O)[C@H](c2ccc(CC)cc2)N1S(=O)(=O)c1ccc(C)cc1	i	1	1	66*	-3	49*	15*
O=C(Nc1ccc(Cl)cc1)c1cc2c(cc1O)[nH]c1ccccc12	i	35	23	91*	32*	85*	53*
O=C(CCC(F)(F)F)N1CCC(CO)(CCc2ccccc2)CC1	i	0	-1	-8	0	.	.
CCCc1cc(C(=O)Nc2cccc(-c3nn[nH]n3)c2)sc1C	i	-1	0	40*	.	35*	8.5*
Cc1cc(Cl)c2oc(C(=O)N3CCCCC3CCN3CCCC3=O)c(C)c2c1 (configuration not stated)	?	0	-4	-7	2	.	.
CC1(O)C(=O)C2(C)C=CC1C1C(=O)N(c3ccccc3)C(=O)C12 (configuration not stated)	.	.	.	2	.	.	.
COC(=O)c1sc(-c2ccc(C(C)(C)C)cc2)cc1NC(=O)CSCC(=O)O	i	13	-45	62*	-437	68*	25*
COc1ccc(N(CC(=O)Nc2cccc(F)c2)S(=O)(=O)c2c(C)[nH]c(=O)[nH]c2=O)cc1	i	3	0	13	-3	.	.
COC(=O)c1sc(-c2ccc(Cl)cc2)cc1NC(=O)c1ccccc1C(=O)O	i	-2	-13	71*	3	80*	46*
O=C(O)c1ccccc1-c1ccccc1C(=O)Nc1ccc2oc(=O)c3ccccc3c2c1	i	-1	1	51*	.	51*	14*
Cc1ccc2c(c1)[C@H]1[C@H](CO2)[C@H](c2ccccc2)[C@]2(C)C(=O)Nc3ccc(Cl)cc3C(=O)N12	i	-1	33	20	-4	.	.
COC(=O)c1c(NC(=O)COC(=O)CCNS(=O)(=O)c2ccc(NC(C)=O)cc2)sc(C)c1C	i	-2	6	5	0	.	.
S=C(NCc1ccccc1)NC1CCCc2ccccc21 (configuration not stated)	i	1	22	4	-10	.	.
SMILES	Myeloid diff 2	MPTP inh	FAS TE block	rCAG binder	GRIN3A LBD mod	rCAG binder conf	dCAG dye counter	others
COc1ccccc1NC(=O)CSc1sc2c(O)cc(=O)[nH]c2c1C#N	.	-1	-3	52*	-4	18	8.2*
O=C(O)c1ccc(-n2c(O)c(C=C3N=c4ccccc4=N3)sc2=S)cc1	i	8	-7	80*	-2	62*	24*
Nc1c(C(=O)NCC2CCCO2)sc2nc3c(c(-c4ccco4)c12)CC/C3=C\c1ccco1 (configuration not stated)	i	9	10	60*	-1	83*	53*
O=C(O)Cc1c[nH]c2cccc(O)c12	i	-2	2	46*	0	29	13*
O=[N+]([O-])c1cc(S(=O)(=O)O)cc([N+](=O)[O-])c1NN(c1ccccc1)c1ccccc1	i	0	28	48*	-22	36*	11*
NC(CCc1ccccc1)c1csc(NC(=O)Nc2cccc(C(F)(F)F)c2)n1 (configuration not stated)	i	6	-31	40*	.	22	3
Cc1ccc(C(=O)C2CCN(CC(=O)NC(C)C)CC2)cc1	.	.	.	-1	.	.	.
Cc1ccccc1C(=O)N[C@H](C(=O)N1CCC[C@H]1C(=O)NC1CCCC1)c1ccccc1	.	.	.	-4	.	.	.
COc1ccc(-c2csc(NC(=O)CSc3nc(C)cs3)n2)cc1	i	31	23	1	-4	.	.
Cn1c(=O)c2[nH]c(CCCCc3nc4ccccc4[nH]3)nc2n(C)c1=O	i	-1	-4	0	1	.	.
O=C(CSc1nnc(-c2ccncc2)n1-c1ccc(Cl)cc1)NCc1cccs1	i	1	-4	-7	2	.	.
COc1ccc(/C=N/NC(=S)Nc2ccccc2[N+](=O)[O-])cc1O	i	0	12	38*	1	24	11*
Cc1ccc(N2C(=O)/C(=C/c3ccco3)SC2=S)cc1	i	2	5	44*	-1	10	5.7*
COc1cccc(N=Nc2c(=O)[nH]n3c(=O)c4c([nH]c23)CCC4)c1	i	0	-6	39*	0	34	7.6*
COCCN=c1scc(-c2cccs2)n1/N=C/c1ccc(O)c(O)c1O	i	8	10	48*	0	62*	30*	dCAG dye DR=9.2*
NNC(=O)c1cc2ccccc2cc1O	i	0	-11	41*	0	5	4
c1coc(-c2nc(-c3ccco3)c(-c3ccco3)nc2-c2ccco2)c1	.	4	20	68*	-27	45*	21*	dCAG dye DR=6.6*
